Results on 106 molecules are retold here after ChEMBL document CHEMBL3988442, “University of Dundee, Small-Polar-MMV Screening Library” (2021).

SMILES strings stand for the structures. Out of some 48,000 compounds screened, about 13,000 (27%) showed an effect of 50% or more. The list shows a part of the results.

The test system of this assay is Wolbachia pipientis. In words: Anti-Wolbachia Cell-Based Screen. It counts as functional. More on the design: scale not given: in the data most compounds retested in dose-response had high values. The settings on record: 5 µM.
Take `O=C(CN1CCCCC1Cn1cccn1)NC1CCN(C2CC2)CC1` (stereo unspecified): the “Percent Effect” value was -1.641%.

Consider `CCN(C)C[C@H]1CC[C@@H](Cc2ccc3c(cnn3C)c2)O1`, for which the “Percent Effect” value is -8.878%. For `CC1CN(CCc2ccccn2)CCN1c1ccc2nncn2n1` (stereo unspecified), the “Percent Effect” value was determined as 129.7%.

`CN(C)S(=O)(=O)N1C[C@H]2CCC[C@@]2(COCc2ccccn2)C1.O=C(O)C(F)(F)F`: the “Percent Effect” value is given as 5.963%.

Consider `COc1cc2c(cc1OC)CN(C(C(=O)O)c1c(C)nn(C)c1C)CC2` (stereo unspecified), for which the “Percent Effect” value is listed as 14.43%. Then `O=C(CN1CCCNC1=O)Nc1ccccc1SC(F)(F)F`, with 20.21%. Then `O=C(c1ccc2[nH]ccc2c1)N1CCn2cnc(COCC3CC3)c2C1`, with -3.31%. Then `CC(C#N)CNC(=O)Nc1ccc(-c2cc[nH]n2)cc1` (stereo unspecified), with -10.22%; and `CC(O)(CN1CCN(CCO)CC1)c1cccc(C(F)(F)F)c1` (stereo unspecified), with 117%. For the molecule `CCc1cnc(CN(C(C)=O)C2CCN(CCc3cnn(C)c3)C2)o1` (stereo unspecified), the “Percent Effect” value is 11.37%.

On to `O=C(c1cc(Cn2cnc3ccccc32)on1)N1CCOCC1`, for which the “Percent Effect” value is on record as -10.83%. Then `Cn1cccc1-c1cc(C(=O)N2CC(c3cccnc3)C2)[nH]n1`, with -4.055%. Under `CCc1nc(CN2CCc3c(ncn3C3CC3)C2)cs1` stands 49.69%; under `Cc1cnn(CCC(=O)N2CCN(c3ccc(C#N)cn3)CC2)c1`, 122.4%. Under `CSc1c[nH]nc1NS(=O)(=O)c1ccc(C)c(C)c1` stands 4.625%; under `CN(C)C(C)(C)CNC(=O)C(C)(C)c1ccccc1F`, -19.41%.

For the molecule `CN(C)CC1CN(c2cnc3ccccc3n2)CCO1` (stereo unspecified), the “Percent Effect” value is given as 11.03%. Then `Cc1ccc(CNCC2CCCN2c2cccnn2)s1` (stereo unspecified), with 110.2%; and `Cn1cc(C2CCCN2C(=O)COC2CCCCC2)cn1` (stereo unspecified), with -3.38%; and `COc1ccc(C(=O)n2nc(C)c(C)c2C)cc1`, with 10.75%. Then `Cc1cnn(CC2CCCN2C(=O)c2cccc3c2OCO3)c1` (stereo unspecified), with -6.859%; and `CC(C)CNC(=O)c1ccc(NC(=O)NC(C)C)cc1Cl`, with -2.856%. Then `CCc1nc(C)cc(N2CCN(C(=O)[C@@H]3C[C@@H]4C=C[C@H]3C4)CC2)n1`, with 84.46%; and `CC(C)(C)c1ncc2c(n1)CN(C(=O)c1ccncc1)C2`, with 6.547%.

With `COCC(=O)N1C[C@@H](c2cc(O)nc(C)n2)[C@H](c2ccccc2F)C1`, the “Percent Effect” value was determined as 108.7%. For the molecule `COc1cc(OC)cc(-n2ccnc2-c2cc3n(n2)CCNC3)c1`, the “Percent Effect” value was -3.796%. In the case of `O=C(CCc1ccccc1F)NS(=O)(=O)c1ccc2c(c1)OCCCO2`, the “Percent Effect” value worked out at 3.529%. Under `CN1CCN(C(=O)c2ccc3c(c2)[nH]c(=O)n3C2CCCC2)CC1` stands 14.39%. Take `O=S(=O)(c1ccc(F)cc1Cl)N1CCCC1c1ccncc1` (stereo unspecified): the “Percent Effect” value is 106.2%. Then `CCN(Cc1cc(F)c(OC)c(Cl)c1)Cc1nc(COC)no1`, with -30.92%.

On to `CC(C)c1nncn1CCNC(=O)c1ccc(Cl)cc1O`, for which the “Percent Effect” value was determined as 126.8%. On to `Cc1ccc(C(=O)N2CCO[C@H]3[C@H](OCCN(C)C)CC[C@@H]32)o1.O=C(O)C(F)(F)F`, for which the “Percent Effect” value stood at 8.027%. Then `CC(=O)N1CCC(c2nc3ccc(-c4cccc(F)c4)cn3n2)CC1`, with 114.3%; and `CCN1CCN(c2ccc(F)cc2C(C)NCc2nc(C)no2)CC1` (stereo unspecified), with 5.378%. Then `CC(NC(=O)N1CCN(c2ccc(Cl)cc2)CC1)C(=O)N1CCSCC1` (stereo unspecified), with -1.833%; and `Cc1cc(F)ccc1S(=O)(=O)N1CCN(C)Cc2ccccc21`, with -7.823%. Take `COc1ccc(-c2cc(N)on2)cc1`: the “Percent Effect” value worked out at 77.55%. Turning to `CC1c2ncc(Cn3cncn3)n2CCN1C(=O)c1cscn1` (stereo unspecified), the “Percent Effect” value amounted to 89.1%. Then `Cn1nc(CN2CCCC2)c2c1CN(C(=O)c1cccnc1)CC2.O=C(O)C(F)(F)F.O=C(O)C(F)(F)F`, with -3.711%.

On to `c1ccc(Cc2noc(-c3ccc(NCC4CCCCO4)nc3)n2)cc1` (stereo unspecified), for which the “Percent Effect” value is given as 127.1%.

On to `CN(C)Cc1ccc(C2CCCCN2C(=O)c2ncccc2O)cc1` (stereo unspecified), for which the “Percent Effect” value is reported as 1.796%.

As to `Cc1cc(C(=O)N2C[C@H]3CC[C@@H]2CN(C(=O)c2ccncc2)C3)cs1`, the “Percent Effect” value is -9.465%. For `CCC(CNC(=O)C1CC1)(OC)c1ccccc1` (stereo unspecified), the “Percent Effect” value was found to be -6.712%. Under `O=C(NCCN1CCNCC1)c1c(O)c2ccccc2[nH]c1=O` stands 23.98%. Then `Cc1nn(CC(C)C)c(N(C)C)c1CNCc1cccc2c1OCO2`, with 0.06204%; and `CCS(=O)(=O)c1nccn1-c1cccc(F)c1`, with -14.2%. On to `COCCNS(=O)(=O)c1ccc(Cl)c(C(=O)N(C)Cc2ccsc2)c1`, for which the “Percent Effect” value is listed as 14.25%. Regarding `CCS(=O)(=O)N1Cc2ncn(C)c2C(COCC2CCOCC2)C1.O=C(O)C(F)(F)F` (stereo unspecified), the “Percent Effect” value turned out to be -11.73%. Then `Cc1nn(CC(=O)O)c2nccc(-c3ccc(F)cc3)c12`, with 132.8%; and `COCc1nc2cc(NCc3nc(C)cs3)ccc2o1`, with 14.28%; and `Cc1cc(CN2CCC=C(CN(C)C(=O)c3ccco3)C2)no1`, with -5.355%.

Turning to `CCOC(=O)N1CCC(C(=O)Nc2nnc(C(F)(F)F)[nH]2)CC1`, the “Percent Effect” value is on record as 5.698%.

Regarding `O=C1CCC2(CCCN(c3ncc(F)cn3)CC2)N1CC1CC1` (stereo unspecified), the “Percent Effect” value was -5.991%. Under `Cc1nc2ccnn2c(C)c1CCC(=O)N1CCC(C(N)=O)CC1` stands 1.242%. Under `COc1cccc(CN2CCCCC2c2n[nH]cc2-c2cc(C)no2)c1.Cl` (stereo unspecified) stands 78.4%. Under `CS(=O)(=O)NC1CCCN(c2ccc(C#N)cn2)C1` (stereo unspecified) stands 4.469%; under `COc1ccc(C(=O)N2CCC(Nc3cccnn3)CC2)c(OC)c1`, -3.344%; under `COc1c(CNCc2cccnc2OC(C)C)c(C(C)C)nn1C`, 2.472%.

`CS(=O)(=O)N1CCc2[nH]cnc2C12CCN(C(=O)c1ccccc1)CC2`: the “Percent Effect” value was -3.54%.

As to `CS(=O)(=O)N1CCC(C(=O)NC(Cc2ccsc2)c2cccnc2)CC1` (stereo unspecified), the “Percent Effect” value was determined as 127.1%. Under `CCOC(=O)CC1CCCCN1C(=O)c1cnc(C)cn1` (stereo unspecified) stands 6.285%. Then `COc1cc(C)sc1C(=O)NCCC(=O)N(C)c1ccccc1`, with -9.675%.

On to `Cn1cccc1C(=O)N1CCO[C@@H]2CN(Cc3nccs3)C[C@@H]2C1.O=C(O)C(F)(F)F`, for which the “Percent Effect” value turned out to be 127.2%. Under `CSc1nc2ncc3c(=O)n(CCN4CCCCC4)ccc3n2n1` stands 124.9%; under `COc1c(CNCCNC(=O)c2ccc(C)cc2)c(C)nn1C`, -13.57%; under `COc1c(C2CCCN2C(=O)c2cc(C3CC3)on2)c(C)nn1C` (stereo unspecified), -11.04%. Under `CC(=O)NCC(=O)N1Cc2nccn2CC(CN2CCCC2=O)C1` (stereo unspecified) stands 14.08%; under `COc1ccc(-c2cc(-c3nc(CN4CCN(C)CC4)no3)[nH]n2)cc1`, -0.5802%; under `Cc1nccn1-c1ccc(CNC(=O)c2ccc(O)nc2)cn1`, -3.999%. Under `COCCCN1CC2(CCCN(c3ncc4nc[nH]c4n3)C2)CCC1=O` (stereo unspecified) stands -4.995%; under `CN1[C@@H](c2ccccc2)[C@@H](C(=O)NCc2ccccn2)C[C@@]1(C)C(=O)O`, 4.83%; under `CCn1cc(-c2nccnc2C2CCCN(C(C)=O)C2)cn1` (stereo unspecified), 156.7%. On to `O=C(NC[C@@H]1CCCO1)c1ccc(S(=O)(=O)N[C@@H]2CCNC2)cc1`, for which the “Percent Effect” value is reported as -1.141%.

Take `CC(C)OCCCN(Cc1cnn(C)c1)Cc1ccccn1.O=C(O)CC(O)(CC(=O)O)C(=O)O`: the “Percent Effect” value worked out at 84.46%. Under `CN(C)CC1CN(Cc2csc(C3CCCC3)n2)CCO1` (stereo unspecified) stands 6.428%; under `CCCN1CCN(C(=O)c2ccc(Cn3cc(Br)cn3)cc2)CC1`, -5.49%; under `CCCN(C(=O)c1ccc(-n2ccnn2)cc1)c1cccnc1`, -3.595%. Then `CCc1n[nH]c(C(=O)NCCn2nccc2C)c1C`, with 177.1%. Under `Cc1ccsc1[C@@H]1CCN(C(=O)CCc2nc3ccccc3[nH]2)C[C@H]1O` stands -8.794%; under `CN(Cc1cccc(C#N)c1)S(=O)(=O)N1CCOCC1`, 12.93%. As for `Cn1cc(CN2CCCn3cnc(COCC4CC4)c3C2)cn1`, the “Percent Effect” value is reported as -7.099%. Under `CN(C)c1cccc(C(=O)N2CCCSCC2CN2CCCC2)c1` (stereo unspecified) stands 112.4%. Under `COC(=O)c1cc(CN2CCN(c3ncccc3C)CC2)ccc1O` stands 0.3059%; under `O=C(O)C(F)(F)F.O=S(=O)(C1CC1)N1CCO[C@@H]2CC(COCc3cccnc3)C[C@H]21` (stereo partly specified), 111.9%. With `CC(C)N(C)S(=O)(=O)c1ccc2c(c1)CCN(C(=O)c1cscn1)C2`, the “Percent Effect” value is listed as 99.31%. Under `O=C(NCC1(CO)CC1)c1cccc2ccccc12` stands -22.57%; under `Cc1cnn(CC2CN(CCN3CCCC3=O)CCO2)c1` (stereo unspecified), -2.569%. Then `O=C(NCc1ccccc1OCC1CC1)C1CCOC1` (stereo unspecified), with -26.71%. Under `Cc1ccc(C(=O)N2CC[C@H]3[C@@H]2CCC(=O)N3c2cccnc2)o1.O=C(O)C(F)(F)F` stands -21.39%; under `CS(=O)(=O)N1CCCC1c1cccc(Cc2ccccc2F)n1` (stereo unspecified), 107.7%. On to `CS(=O)(=O)N1CCCC12CCCN(S(=O)(=O)c1cc(F)cc(F)c1)C2` (stereo unspecified), for which the “Percent Effect” value worked out at -5.366%.

Consider `CCN1CCN(C)C2(CCN(Cc3ccsc3)CC2)C1=O.O=C(O)C(F)(F)F.O=C(O)C(F)(F)F`, for which the “Percent Effect” value is 94.35%. Then `Cn1ncc(NCc2cc(F)cc(F)c2)c(Cl)c1=O`, with -8.673%.

On to `CC(O)c1cccc(N2CCC3(CCC(=O)N(C4CCCC4)C3)CC2)n1` (stereo unspecified), for which the “Percent Effect” value is reported as 47.1%.

For `CC(NC(=O)c1cccs1)C(=O)NS(=O)(=O)c1cccc(C#N)c1` (stereo unspecified), the “Percent Effect” value is reported as 3.018%. Under `Cc1cc(C(=O)N2C[C@@H]3COC[C@]3(c3nnc(C(C)C)o3)C2)on1` stands 3.18%; under `COc1ccc(-c2noc(C(=O)NCCN3CCCCC3)n2)cc1OC`, -3.645%; under `Cn1nnc(C2(NC(=O)c3ccccc3)CCCC2)n1`, -16.42%.

Consider `O=C1CCC2(CCOC2)CN1CCCOc1cccnc1` (stereo unspecified), for which the “Percent Effect” value is recorded as 36.56%. Under `COC(=O)N1CCC(NC(=O)Cn2cc(C)c3ccccc32)CC1` stands -17.34%; under `Cc1n[nH]c(=O)c2c(NC(=O)CN3CCC(O)CC3)oc(C)c12`, 10.48%; under `CCC[C@@H]1CN(C(=O)c2cc3ccccc3s2)C[C@H]1NS(C)(=O)=O`, -8.95%. Under `CN(CCc1cccs1)C(=O)Nc1ccc2c(c1)C(=O)N(C)CC2` stands -32.58%; under `CN(C)Cc1cnc(C2CN(C(=O)c3ccccc3Cl)CCO2)[nH]1` (stereo unspecified), 174.9%; under `CCc1cnc(NCCS(=O)(=O)N(C)C)nc1`, -13.3%. Under `CCc1cnc(N2CCc3cc(C(=O)NC)c(N(C)C)nc3CC2)nc1.O=C(O)C(F)(F)F` stands 91.47%.
